# Laboratory results as given in the supplement of paper PMC12282887.
# ± gives the standard deviation of the averaged measurements.
# Experiments:
# Test in all cases: promoter activity interaction Z-score (Lux/OD deviation from empty-vector control); higher = stronger promoter induction by the compound
# [1] = system: E. coli BW25113 acrABp lux reporter
# How it was run: (§1)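 Every compound was given at four 1:2 dilutions, in biological duplicates, to E. coli BW25113 carrying low-copy luxCDABE promoter reporters in wild-type or single-gene deletion backgrounds. Growth in 40 µl LB Lennox in 384-well plates at 37°C was followed by OD600 and luminescence readings every 30 min for 12 h, integrated over 0–8 h for wild type and 1–9 h for deletion strains, with wells below 10% of the median growth value excluded. Scores are Z-transformed residuals of growth-normalised luminescence fitted against a control.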
# [2] = system: E. coli BW25113 marRABp lux reporter
# How it was run: as §1
# [3] = system: E. coli BW25113 micFp lux reporter
# How it was run: as §1
# [4] = system: E. coli BW25113 ompFp lux reporter
# How it was run: as §1
# [5] = system: E. coli BW25113 robp lux reporter
# How it was run: as §1
# [6] = system: E. coli BW25113 soxSp lux reporter
# How it was run: as §1
# [7] = system: E. coli BW25113 tolCp lux reporter
# How it was run: as §1
# [8] = 0.07 µg/ml, genetic background: wild type
# [9] = 0.07 µg/ml, genetic background: ΔmarA
# [10] = 0.07 µg/ml, genetic background: Δrob
# [11] = 0.07 µg/ml, genetic background: ΔsoxS
# [12] = 0.15 µg/ml, genetic background: wild type
# [13] = 0.15 µg/ml, genetic background: ΔmarA
# [14] = 0.15 µg/ml, genetic background: Δrob
# [15] = 0.15 µg/ml, genetic background: ΔsoxS
# [16] = 0.29 µg/ml, genetic background: wild type
# [17] = 0.29 µg/ml, genetic background: ΔmarA
# [18] = 0.29 µg/ml, genetic background: Δrob
# [19] = 0.29 µg/ml, genetic background: ΔsoxS
# [20] = 0.011 µg/ml, genetic background: wild type
# [21] = 0.011 µg/ml, genetic background: ΔmarA
# [22] = 0.011 µg/ml, genetic background: Δrob
# [23] = 0.011 µg/ml, genetic background: ΔsoxS
# [24] = 0.022 µg/ml, genetic background: wild type
# [25] = 0.022 µg/ml, genetic background: ΔmarA
# [26] = 0.022 µg/ml, genetic background: Δrob
# [27] = 0.022 µg/ml, genetic background: ΔsoxS
# [28] = 0.044 µg/ml, genetic background: wild type
# [29] = 0.044 µg/ml, genetic background: ΔsoxS
compound,measurement,setting,value
NCC[C@H](O)C(=O)N[C@@H]1C[C@H](N)[C@@H](O[C@H]2O[C@H](CN)[C@@H](O)[C@H](O)[C@H]2O)[C@H](O)[C@H]1O[C@H]1O[C@H](CO)[C@@H](O)[C@H](N)[C@H]1O [Amikacin],promoter activity interaction Z-score,[1]; [8],-0.0946 ± 0.19
same,promoter activity interaction Z-score,[1]; [9],-0.446 ± 0.067
same,promoter activity interaction Z-score,[1]; [10],-0.0638 ± 0.15
same,promoter activity interaction Z-score,[1]; [11],0.407 ± 0.79
same,promoter activity interaction Z-score,[1]; [12],-0.184 ± 0.091
same,promoter activity interaction Z-score,[1]; [13],0.671 ± 0.15
same,promoter activity interaction Z-score,[1]; [14],0.0534 ± 0.092
same,promoter activity interaction Z-score,[1]; [15],0.0811 ± 0.13
same,promoter activity interaction Z-score,[1]; [16],0.115 ± 0.19
same,promoter activity interaction Z-score,[1]; [17],-0.213 ± 0.41
same,promoter activity interaction Z-score,[1]; [18],0.174 ± 0.22
same,promoter activity interaction Z-score,[1]; [19],0.725 ± 0.52
same,promoter activity interaction Z-score,[2]; [8],-0.0461 ± 0.062
same,promoter activity interaction Z-score,[2]; [9],-0.273 ± 0.075
same,promoter activity interaction Z-score,[2]; [10],-0.255 ± 0.1
same,promoter activity interaction Z-score,[2]; [11],-0.0126 ± 0.0034
same,promoter activity interaction Z-score,[2]; [12],-0.123 ± 0.09
same,promoter activity interaction Z-score,[2]; [13],-0.134 ± 0.044
same,promoter activity interaction Z-score,[2]; [14],-0.00793 ± 0.05
same,promoter activity interaction Z-score,[2]; [15],-0.13 ± 0.069
same,promoter activity interaction Z-score,[2]; [16],0.0977 ± 0.14
same,promoter activity interaction Z-score,[2]; [17],0.566 ± 0.32
same,promoter activity interaction Z-score,[2]; [18],0.0547 ± 0.082
same,promoter activity interaction Z-score,[2]; [19],0.193 ± 0.079
same,promoter activity interaction Z-score,[3]; [8],0.278 ± 0.0046
same,promoter activity interaction Z-score,[3]; [9],-0.0226 ± 0.005
same,promoter activity interaction Z-score,[3]; [10],0.217 ± 0.22
same,promoter activity interaction Z-score,[3]; [11],0.0839 ± 0.14
same,promoter activity interaction Z-score,[3]; [12],0.512 ± 0.097
same,promoter activity interaction Z-score,[3]; [13],-0.00684 ± 0.057
same,promoter activity interaction Z-score,[3]; [14],0.12 ± 0.33
same,promoter activity interaction Z-score,[3]; [15],0.119 ± 0.33
same,promoter activity interaction Z-score,[3]; [16],-0.0466 ± 0.17
same,promoter activity interaction Z-score,[3]; [17],-0.0853 ± 0.18
same,promoter activity interaction Z-score,[3]; [18],0.176 ± 0.21
same,promoter activity interaction Z-score,[3]; [19],0.577 ± 0.056
same,promoter activity interaction Z-score,[4]; [8],0.0689 ± 0.025
same,promoter activity interaction Z-score,[4]; [9],-0.0472 ± 0.084
same,promoter activity interaction Z-score,[4]; [10],-0.503 ± 0.43
same,promoter activity interaction Z-score,[4]; [11],0.197 ± 1.1
same,promoter activity interaction Z-score,[4]; [12],0.165 ± 0.46
same,promoter activity interaction Z-score,[4]; [13],-0.0471 ± 0.24
same,promoter activity interaction Z-score,[4]; [14],-0.472 ± 0.32
same,promoter activity interaction Z-score,[4]; [15],-0.668 ± 0.2
same,promoter activity interaction Z-score,[4]; [16],0.00226 ± 0.33
same,promoter activity interaction Z-score,[4]; [17],-0.365 ± 0.65
same,promoter activity interaction Z-score,[4]; [18],-0.428 ± 0.22
same,promoter activity interaction Z-score,[4]; [19],-0.0742 ± 0.3
same,promoter activity interaction Z-score,[5]; [8],0.19 ± 0.2
same,promoter activity interaction Z-score,[5]; [9],-0.331 ± 0.085
same,promoter activity interaction Z-score,[5]; [10],0.0353 ± 0.83
same,promoter activity interaction Z-score,[5]; [11],-0.155 ± 0.68
same,promoter activity interaction Z-score,[5]; [12],0.0679 ± 0.58
same,promoter activity interaction Z-score,[5]; [13],-0.461 ± 0.45
same,promoter activity interaction Z-score,[5]; [14],-0.248 ± 0.33
same,promoter activity interaction Z-score,[5]; [15],-0.642 ± 0.14
same,promoter activity interaction Z-score,[5]; [16],-0.115 ± 0.051
same,promoter activity interaction Z-score,[5]; [17],0.598 ± 0.21
same,promoter activity interaction Z-score,[5]; [18],-1.2 ± 0.31
same,promoter activity interaction Z-score,[5]; [19],-0.0862 ± 0.53
same,promoter activity interaction Z-score,[6]; [8],0.354 ± 0.11
same,promoter activity interaction Z-score,[6]; [9],0.016 ± 0.15
same,promoter activity interaction Z-score,[6]; [10],0.176 ± 0.043
same,promoter activity interaction Z-score,[6]; [11],0.0385 ± 0.3
same,promoter activity interaction Z-score,[6]; [12],0.336 ± 0.13
same,promoter activity interaction Z-score,[6]; [13],0.137 ± 0.1
same,promoter activity interaction Z-score,[6]; [14],0.346 ± 0.51
same,promoter activity interaction Z-score,[6]; [15],-0.156 ± 0.15
same,promoter activity interaction Z-score,[6]; [16],0.219 ± 0.2
same,promoter activity interaction Z-score,[6]; [17],-0.031 ± 0.32
same,promoter activity interaction Z-score,[6]; [18],-0.131 ± 0.29
same,promoter activity interaction Z-score,[6]; [19],0.0937 ± 0.57
same,promoter activity interaction Z-score,[7]; [8],-0.282 ± 0.25
same,promoter activity interaction Z-score,[7]; [9],-0.355 ± 0.29
same,promoter activity interaction Z-score,[7]; [10],1.45 ± 1.6
same,promoter activity interaction Z-score,[7]; [11],1.15 ± 0.34
same,promoter activity interaction Z-score,[7]; [12],0.0971 ± 0.8
same,promoter activity interaction Z-score,[7]; [13],0.793 ± 0.15
same,promoter activity interaction Z-score,[7]; [14],0.637 ± 0.84
same,promoter activity interaction Z-score,[7]; [15],-0.668 ± 0.34
same,promoter activity interaction Z-score,[7]; [16],1.16 ± 1.8
same,promoter activity interaction Z-score,[7]; [17],-0.226 ± 1.1
same,promoter activity interaction Z-score,[7]; [18],1.53 ± 1.6
same,promoter activity interaction Z-score,[7]; [19],1.21 ± 0.019
COc1c(N2C[C@@H]3CCCN[C@@H]3C2)c(F)cc2c(=O)c(C(=O)O)cn(C3CC3)c12 [Moxifloxacin],promoter activity interaction Z-score,[1]; [20],0.0749 ± 0.025
same,promoter activity interaction Z-score,[1]; [21],-0.567 ± 0.78
same,promoter activity interaction Z-score,[1]; [22],0.0419 ± 0.7
same,promoter activity interaction Z-score,[1]; [23],0.247 ± 0.25
same,promoter activity interaction Z-score,[1]; [24],0.793 ± 0.42
same,promoter activity interaction Z-score,[1]; [25],1.07 ± 0.44
same,promoter activity interaction Z-score,[1]; [26],0.898 ± 1.1
same,promoter activity interaction Z-score,[1]; [27],0.353 ± 0.12
same,promoter activity interaction Z-score,[1]; [28],3.94
same,promoter activity interaction Z-score,[1]; [29],2.12 ± 1.1
same,promoter activity interaction Z-score,[2]; [20],0.044 ± 0.089
same,promoter activity interaction Z-score,[2]; [21],0.14 ± 0.15
same,promoter activity interaction Z-score,[2]; [22],-0.0981 ± 0.19
same,promoter activity interaction Z-score,[2]; [23],0.00173 ± 0.15
same,promoter activity interaction Z-score,[2]; [24],0.5 ± 0.56
same,promoter activity interaction Z-score,[2]; [25],1.62 ± 0.86
same,promoter activity interaction Z-score,[2]; [26],0.689 ± 0.17
same,promoter activity interaction Z-score,[2]; [27],0.0296 ± 0.046
same,promoter activity interaction Z-score,[2]; [28],4.34 ± 1.7
same,promoter activity interaction Z-score,[2]; [29],2.52 ± 1.1
same,promoter activity interaction Z-score,[3]; [20],-0.2 ± 0.019
same,promoter activity interaction Z-score,[3]; [21],0.154 ± 0.019
same,promoter activity interaction Z-score,[3]; [22],0.0249 ± 0.077
same,promoter activity interaction Z-score,[3]; [23],-0.0364 ± 0.073
same,promoter activity interaction Z-score,[3]; [24],-0.17 ± 0.072
same,promoter activity interaction Z-score,[3]; [25],0.371 ± 0.036
same,promoter activity interaction Z-score,[3]; [26],0.129 ± 0.04
same,promoter activity interaction Z-score,[3]; [27],0.0515 ± 0.087
same,promoter activity interaction Z-score,[3]; [28],-0.648 ± 0.45
same,promoter activity interaction Z-score,[3]; [29],-0.721 ± 0.42
same,promoter activity interaction Z-score,[4]; [20],0.138 ± 0.022
same,promoter activity interaction Z-score,[4]; [21],-0.0717 ± 0.18
same,promoter activity interaction Z-score,[4]; [22],0.0886 ± 0.25
same,promoter activity interaction Z-score,[4]; [23],0.123 ± 0.17
same,promoter activity interaction Z-score,[4]; [24],0.271 ± 0.48
same,promoter activity interaction Z-score,[4]; [25],0.695 ± 0.25
same,promoter activity interaction Z-score,[4]; [26],0.555 ± 0.53
same,promoter activity interaction Z-score,[4]; [27],0.184 ± 0.35
same,promoter activity interaction Z-score,[4]; [28],-0.0419 ± 2.9
same,promoter activity interaction Z-score,[5]; [20],1.08 ± 0.33
same,promoter activity interaction Z-score,[5]; [21],0.716 ± 0.13
same,promoter activity interaction Z-score,[5]; [22],0.563 ± 0.16
same,promoter activity interaction Z-score,[5]; [23],0.0805 ± 0.38
same,promoter activity interaction Z-score,[5]; [24],0.311 ± 0.14
same,promoter activity interaction Z-score,[5]; [25],0.295 ± 0.073
same,promoter activity interaction Z-score,[5]; [26],0.251 ± 0.47
same,promoter activity interaction Z-score,[5]; [27],0.687 ± 0.83
same,promoter activity interaction Z-score,[5]; [28],-1.23 ± 0.75
same,promoter activity interaction Z-score,[5]; [29],1.18 ± 0.81
same,promoter activity interaction Z-score,[6]; [20],0.023 ± 0.037
same,promoter activity interaction Z-score,[6]; [21],-0.096 ± 0.089
same,promoter activity interaction Z-score,[6]; [22],0.0641 ± 0.18
same,promoter activity interaction Z-score,[6]; [23],0.135 ± 0.027
same,promoter activity interaction Z-score,[6]; [24],0.0383 ± 0.078
same,promoter activity interaction Z-score,[6]; [25],-0.0462 ± 0.065
same,promoter activity interaction Z-score,[6]; [26],-0.139 ± 0.043
same,promoter activity interaction Z-score,[6]; [27],0.616 ± 0.023
same,promoter activity interaction Z-score,[6]; [28],0.204 ± 0.017
same,promoter activity interaction Z-score,[6]; [29],2.34 ± 1.4
same,promoter activity interaction Z-score,[7]; [20],0.549 ± 0.068
same,promoter activity interaction Z-score,[7]; [21],-0.242 ± 0.2
same,promoter activity interaction Z-score,[7]; [22],-0.0406 ± 1.1
same,promoter activity interaction Z-score,[7]; [23],0.127 ± 0.0073
same,promoter activity interaction Z-score,[7]; [24],-0.356 ± 0.14
same,promoter activity interaction Z-score,[7]; [25],-0.296 ± 0.43
same,promoter activity interaction Z-score,[7]; [26],-0.0729 ± 0.065
same,promoter activity interaction Z-score,[7]; [27],1.75 ± 2.6
same,promoter activity interaction Z-score,[7]; [28],0.111 ± 0.07
same,promoter activity interaction Z-score,[7]; [29],0.782 ± 1.2
